Broadly, the inhibition is the drop in the measured response relative to a control, in per cent.

We go through 107 molecules from PubChem BioAssay AID778 (Sanford-Burnham Center for Chemical Genomics, 2007).

Out of some 96,000 compounds screened, about 20,000 (21%) were called active. Not all results are given here. Values without a mark were called inactive.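 The calls were made as follows: active = CYP2C19 inhibition above a set limit at 5 µM in the primary screen (cut at about 50% in these data); inactive = the rest.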

Chain of Cytochrome P450 2C19 (Homo sapiens) (P33261 whole entry, looked up): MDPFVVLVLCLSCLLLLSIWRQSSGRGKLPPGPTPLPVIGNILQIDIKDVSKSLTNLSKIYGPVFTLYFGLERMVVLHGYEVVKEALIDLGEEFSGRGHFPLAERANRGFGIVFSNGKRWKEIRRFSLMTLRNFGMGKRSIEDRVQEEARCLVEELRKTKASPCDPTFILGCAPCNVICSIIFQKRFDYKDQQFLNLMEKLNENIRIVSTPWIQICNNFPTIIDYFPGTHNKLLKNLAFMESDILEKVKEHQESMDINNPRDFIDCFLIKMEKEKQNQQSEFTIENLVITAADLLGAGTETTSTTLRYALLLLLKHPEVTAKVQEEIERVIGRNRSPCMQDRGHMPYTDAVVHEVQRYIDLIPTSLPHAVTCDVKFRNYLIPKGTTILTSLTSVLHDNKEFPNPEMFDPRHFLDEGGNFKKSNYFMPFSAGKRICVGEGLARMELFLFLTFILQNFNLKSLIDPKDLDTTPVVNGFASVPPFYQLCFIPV

This assay has as its target Cytochrome P450 2C19 (Homo sapiens) (UniProt P33261). In words: blockers of cytochrome P450 2C19 activity – biochemical, luminescence, ADME assay, primary screen (AID 778).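 Also: plate controls were negative control wells for no effect and 2.5 mM tranylcypromine positive control for full effect.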 The following applies: CYP2C19 Supersomes, luciferin-H EGE luminescence, 30 min; at 5 µM; stronger effect = higher value.
In the case of `O=C(CN1C(=O)C2C3C=CC(C3)C2C1=O)Nc1nc(-c2ccccn2)cs1` (configuration not stated), the inhibition is -13.1%. In the case of `COc1ccccc1C(=O)Nc1nc2nc(-c3ccccc3)cc(=O)n2[nH]1` it was 7.1%; in that of `O=C(C1CCC1)N1CCc2cc(S(=O)(=O)NCc3cccnc3)ccc21`, 10%; in that of `COc1ccc(-c2noc(CSc3ccc(C)cc3)n2)cc1`, 78.6% (active). The same measure for `O=C(Cc1ccc(F)cc1)NC1CCCC1`: 43.4%; for `O=C(CCN1C(=O)C2C3C=CC(C3)C2C1=O)Nc1ccccc1F` (configuration not stated): 56.5% (active); for `Cc1ccc2nc(-c3ccc(SCC(=O)Nc4cc(C)on4)nc3)[nH]c2c1`: -9.6%. In the case of `CC(=O)c1cccc(NC(=O)c2ccncc2)c1` it was 74.6% (active).

For `COC(=O)c1ccccc1NC(=O)CSc1ccccn1`, the inhibition was 26.9%. Regarding `CCOc1ccc(NCCC(=O)c2ccc3c(c2)OCO3)cc1`, the inhibition is 37.9%. The same measure for `CCc1ccc2nc3sc(C(=O)Nc4nnc(CC)s4)c(N)c3cc2c1`: 39.6%. The same measure for `Nc1ccc(-c2sc(N)nc2-c2ccccc2)cc1`: 61.8% (active); for `CCN(CC)C(=O)CSc1nnc(CNc2ccc(F)cc2)n1Cc1ccco1`: -8.4%; for `N#Cc1ccc(-c2ccc(Cl)cc2)nc1Oc1ccc(F)cc1`: 41.8%. With `ONC(=Nc1ccc(Cl)cc1)c1ccccc1Cl`, the inhibition is 84.3% (active). In the case of `O=C(Nc1ccc2sc3ccccc3c(=O)c2c1)c1ccccc1Cl` it was 14.5%. Consider `NC(=O)c1c(NC(=O)CSc2nnc(-c3ccco3)n2N)sc2c1CCCC2`, for which the inhibition is 33.7%. For the molecule `O=S(=O)(c1cccc2nonc12)N1CCN(c2cccc(Cl)c2)CC1`, the inhibition is 1.5%. In the case of `CCOC(=O)c1ccc2c(c1)nc(SCC(=O)NC(C)C)n2CC` it was 85.7% (active); in that of `Cc1cc(C)cc(NC(=O)CSCc2cnn(-c3ccccc3)c2-n2cccc2)c1`, 47.5%; in that of `CCN(CC)P(=O)(/C(Cl)=C\Nc1c(C)n(C)n(-c2ccccc2)c1=O)N(CC)CC`, -1.6%. Consider `CCOC(=O)C1CCCN(C(=O)C2CCN(c3nnc(-n4cccc4)s3)CC2)C1` (configuration not stated), for which the inhibition was 5.1%. Regarding `Cc1ccc(S(=O)(=O)NCCSC(C)(C)C)cc1`, the inhibition is 11.6%. The same measure for `CCOC(=O)c1nc(C)n(-c2ccc(Cl)cc2Cl)n1`: 16.5%; for `CN1CCN(CC(O)COCc2ccc3c(c2)OCO3)CC1` (configuration not stated): -20.9%; for `CC1(C)CC(=O)C(C=NCc2cccnc2)=C(O)C1`: 14.2%.

Consider `Cc1ccccc1/[N+]([O-])=C/c1ccncc1`, for which the inhibition was 42.4%. For the molecule `CCOC(=O)c1c(-c2cccc(C)c2)csc1NC(=O)c1c(-c2ccccc2)noc1C`, the inhibition is 37.7%. In the case of `N#CCSc1nc2c(c(=O)n1Cc1ccccc1)C1(CCCC1)Cc1ccccc1-2` it was -19%. In the case of `CC(=O)N1CCN(c2ccc(NCc3ccc(C(C)C)cc3)cc2)CC1` it was 50.5% (active); in that of `CC(=O)c1nn(-c2cccc(Br)c2)cc1C(=O)c1cccc2ccccc12`, 9.4%. For `CCOC(=O)N1CCN(Cc2oc(CO)cc(=O)c2O)CC1`, the inhibition was 5.4%. Turning to `O=c1ccc2cc(S(=O)(=O)N3CCN(c4ccccc4)CC3)ccc2o1`, the inhibition is 1.3%. `Oc1ccc(/C=N/NC2=NCCCCC2)c(O)c1`: the inhibition is 13.9%. The same measure for `Cc1ccc(OC(=O)c2ccccc2C(=O)OCC(F)(F)C(F)F)cc1`: 88.6% (active). In the case of `CCc1cc2c(=O)c(-c3ccon3)c(N)oc2cc1OC` it was 1.3%; in that of `COc1ccc(NC(=O)C2CCCN(S(=O)(=O)c3cccc4cccnc34)C2)cc1` (configuration not stated), 17.5%; in that of `Cn1c(SCC(=O)NC2CCCCC2)nnc1-c1cc2ccccc2o1`, 44.2%. For `COc1ccc(S(=O)(=O)N2CCCC(C(=O)N3CCN(C)CC3)C2)cc1C` (configuration not stated), the inhibition was 30%. In the case of `C=CCN(c1ccc(C(N)=O)cc1)S(C)(=O)=O` it was -3.9%. Regarding `COc1cc(-c2nn3c(-c4cccc(C)c4)nnc3s2)cc(OC)c1OC`, the inhibition was 79.2% (active). In the case of `COC(=O)c1sccc1NC(=O)c1cc(OC)c(OC)c(OC)c1` it was 5.1%; in that of `O=C1Nc2ccc(Br)cc2/C1=N/N=C/C1=C(N2CCOCC2)C(=C\c2ccccc2)/CC1`, -1.8%; in that of `CC(C)(C)C(=O)Nc1ccc(C(=O)N/N=C/c2ccccc2OC(=O)c2ccc(Cl)cc2Cl)cc1`, 42.1%. In the case of `COc1cc(-n2c(C)nc3cc(C(=O)NCc4ccco4)ccc32)cc(OC)c1OC` it was 42.8%; in that of `CCOC(=O)c1cccc(NC(=O)C2CCCN(S(=O)(=O)c3cnc[nH]3)C2)c1` (configuration not stated), 58.5% (active).

Turning to `OC(CN1C2=NCCCN2c2ccccc21)c1ccc(Br)cc1` (configuration not stated), the inhibition is 11.9%. The same measure for `COc1ccc(CCNC(=O)COC(=O)c2ccc[nH]c2=O)cc1`: -10.2%. In the case of `CCN(CCCNC(=O)C1CCN(S(=O)(=O)c2cnc[nH]2)CC1)c1ccccc1` it was 70.9% (active).

For `CCCCc1nc(NCCN)c(C#N)c2c1CSC(C)(C)C2`, the inhibition was 25.3%.

Turning to `CC(C)Oc1ccc(C(=O)Nc2cc(=O)n(C)c(=O)n2C)cc1`, the inhibition is 12.2%.

In the case of `CC(O)CN(Cc1ccc(Cl)cc1)CC(C)O` (configuration not stated), the inhibition is -2.3%. `Cc1ccc2nc(/C(C#N)=C\c3ccc(OC(=O)c4cccs4)cc3)[nH]c2c1`: the inhibition was 50.9% (active). As to `O=c1c2ccccc2nc(N/N=C/c2ccccc2)n1O`, the inhibition was -14.2%. The same measure for `CCCCC(=O)N/N=C(\C)CC(=O)Nc1cc(Cl)ccc1OC`: 6.1%; for `O/N=C(\c1ccc2c(c1)OCCO2)C1CCCCC1`: 49.8%; for `COc1cc(C2C(C(=O)Nc3ccccc3OC)=C(C)Nc3ncnn32)ccc1O` (configuration not stated): -5%. For `CCC(=O)Nc1ccccc1C(=O)N1CCN(Cc2ccccc2)CC1`, the inhibition was 65% (active).

Regarding `COc1ccc(NC(=O)Cn2c(=O)n(Cc3ccco3)c(=O)c3ccccc32)cc1`, the inhibition was 15.9%.

`O=C(CN1CCSCC1)N/N=C/c1ccc(F)cc1`: the inhibition is 16.6%. `CC(C)c1ccc(-c2nn[nH]n2)cc1`: the inhibition is 25.4%. As to `Cc1ccc(S(=O)(=O)N(C)C2(C)CCS(=O)(=O)C2)cc1` (configuration not stated), the inhibition was 18.3%.

`O=C(NCc1ccccn1)c1cc2ccccc2oc1=O`: the inhibition is 1.3%. As to `CCNc1nc(SCCOc2ccccc2)nc(N(C)C)n1`, the inhibition is 12.3%. In the case of `CCOc1ccc(CN(Cc2ccco2)C(c2cccs2)c2nnnn2C(C)(C)C)cc1` (configuration not stated) it was 47.8%.

As to `O=S(=O)(N1CCCCC1)N1CCNCC1`, the inhibition was -28.7%. In the case of `O=C(NC1CCCCC1)N1CCc2[nH]c3ccccc3c2C1` it was 44.1%; in that of `Cc1ccc(C(=O)N2CCN(C3CCCCC3)CC2)s1`, 52.8% (active); in that of `CCCCC(CC)C(=O)Nc1ccc(Cl)cn1` (configuration not stated), 7.2%. The same measure for `CCCC1NC(=O)NC(C)=C1C(=O)OCC` (configuration not stated): 17%. In the case of `CCCCOc1ccc(C(=O)NCc2ccncc2)cc1` it was 76.1% (active); in that of `CC(C)c1nnc(NC(=O)C2CCCN2S(=O)(=O)c2ccc(Cl)cc2)s1` (configuration not stated), 17.2%; in that of `Cc1ccc(-c2nn(-c3ccccc3)cc2/C=N/NC(=O)c2ccc3c(c2)OCO3)cc1`, 49.9%.

Take `Cc1cc(C)c2cc(CN(Cc3cccs3)Cc3nnnn3CC3CCCO3)c(=O)[nH]c2c1` (configuration not stated): the inhibition was 84.5% (active).

Regarding `Cc1nc(C)c2c(c1C(F)(F)F)-c1ccccc1C2(F)F`, the inhibition was -21.2%. In the case of `CCCCNc1ccc(C(=O)Nc2cccc(C)n2)cc1[N+](=O)[O-]` it was -3%; in that of `COc1ccc(OC)c(-n2cc3c(=O)n(C)c(=O)n(C)c3c2)c1`, 38.6%.

Consider `COc1cccc(N(CC(=O)NC2CCCC2)C(=O)Cn2nnc(-c3ccc(C)cc3)n2)c1`, for which the inhibition is 28.4%. Consider `COc1ccc2c3c(c(=O)oc2c1OCC(=O)C(C)(C)C)CCCC3`, for which the inhibition is 15.9%.

Regarding `CCOc1ccc(NC(=O)CN(C)CC(=O)Nc2cccc(Cl)c2C)cc1OCC`, the inhibition was 21.6%.

On to `O=C(CSC1=NCCS1)Nc1nc(-c2ccccc2)cs1`, for which the inhibition was 22%. Turning to `Clc1ccccc1SCc1nc2ccccc2[nH]1`, the inhibition is 83.2% (active). For the molecule `Cc1cc(C(F)(F)F)nn1CC(=O)N1CCCC1`, the inhibition was -1.5%.

Regarding `CCOC(=O)c1ccn(-c2nc(-c3ccco3)cc(C(F)(F)F)n2)n1`, the inhibition is 9.7%.

With `O=CN1CCN(C2CC(=O)N(c3ccc4c(c3)OCO4)C2=O)CC1` (configuration not stated), the inhibition was -12%. In the case of `Cc1cc(C)c(C#N)c(SCc2ccc3c(c2)OCO3)n1` it was 96.5% (active). The same measure for `CSc1nc(O)c(Cc2ccccc2)c(=O)[nH]1`: 26.1%; for `Cc1ccc(NC(=O)N2CCC(O)(c3cccnc3)CC2)cc1`: 2.2%; for `O=C(NC1CCCCC1)C1CC(=O)N(CCc2ccccc2)C1` (configuration not stated): -5.3%. The same measure for `CN(C)Cc1ccccc1C1(O)c2ccccc2CSc2ccccc21` (configuration not stated): 67.5% (active); for `Clc1ccccc1CSc1nnc(-c2ccco2)c(-c2ccco2)n1`: 31.1%.

As to `O=C(c1ccco1)N1CCN=C1SCc1cccc(Cl)c1`, the inhibition was 20.6%.

Turning to `CCOc1ccc(N2C(=O)CC(N(O)c3ccccc3)C2=O)cc1` (configuration not stated), the inhibition is 20.3%. Consider `CCOC(=O)Nc1ccc(NC(=O)OCC)cc1`, for which the inhibition was -15.6%. In the case of `COc1ccc(CC(NC(C)=O)C(=O)NC2CCN(C(=O)Nc3ccc(C#N)cc3)CC2)cc1OC` (configuration not stated) it was 32%. The same measure for `O=c1c2ccccc2nc2n1C1(CCCCC1)Cc1ccccc1-2`: 74.3% (active). As for `Cn1ccs/c1=N\S(=O)(=O)c1ccc(C(C)(C)C)cc1`, the inhibition is 65% (active). Take `COc1ccc(-c2[nH]nc(-c3ccccc3)c2-c2nc3ccccc3[nH]2)cc1`: the inhibition was 11.3%.

For `O=C(Nc1cc(C(F)(F)F)ccc1Cl)c1cc2nc3c(c(C(F)(F)F)n2n1)CCCC3`, the inhibition was 7.6%. In the case of `O=C(O)C1CC(=O)N(Cc2cccnc2)C1` (configuration not stated) it was -2.1%; in that of `CCOC(=O)CSc1nnc(-c2cccc(Br)c2)o1`, 28.9%; in that of `CC(c1ccccn1)N(CCN(C)C)C(=S)Nc1ccccc1F` (configuration not stated), 13.7%. Consider `Cc1cccc(-n2nc3c(c2NC(=O)c2ccc(Br)o2)CSC3)c1C`, for which the inhibition was -0.9%.

Take `O=C(NCCc1ccccc1)c1ccc(OCCOc2ccccc2)cc1`: the inhibition was -7.8%. In the case of `COc1ccc(/C(N)=N/OC(=O)Oc2ccccc2)cc1` it was 58.6% (active); in that of `O=S(=O)(c1ccc(Br)cc1)n1ccc2ccccc21`, 66.4% (active); in that of `CC(C)c1nc(N2CCOCC2)c(C#N)c2c1COC(C)(C)C2`, 55.5% (active).
